Laboratory results taken from PubChem BioAssay (EPA / NIEHS).
“And” between values parts separate entries of the source, which are not always exact repeats. Identical values can stand only once. Inconclusive results are not listed. A structure can be active in one record and inactive in another. The source made the active and inactive calls. How the source made its calls, unless noted: active means hit-call score of the fitted dose curve at least 0.9, where 1 is the maximum; inactive means score below 0.9.

Key:
[1] = UKN2_HCS_IMR90_neural_migration: University of Konstanz (UKN) Leist Lab Neural Crest Cell Migration Assay in human induced IMR90 Pluripotent Stem Cells (UKN2) (AID 2284204); conditions: actives raise or lower the signal
Summary of the method: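 iPSC-derived IMR90 neural crest cells seeded around stoppers on PLO/laminin/fibronectin; migration started in N2-S medium with EGF/FGF, compounds added after 24 h for 24 h. Migration into cell-free area imaged after calcein-AM/Hoechst staining; bidirectional fit versus DMSO.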

[2] = IUF_NPC1b_proliferation_BrdU_72hr: Leibniz Research Institute for Environmental Medicine (IUF) 72-hour Neural Progenitor Cell Bromodeoxyuridine (BrdU) Proliferation Assay (NPC1b) (AID 2284207)
Summary of the method: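 BrdU luminescence ELISA quantified DNA synthesis over the last 16 h of a 72 h exposure, fitted against DMSO. Primary hNPC spheres from gestational week 16-19 cortex grown with EGF/FGF at 37C, pH 7.2-7.6.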

[3] = IUF_NPC1a_proliferation_area_72hr: Leibniz Research Institute for Environmental Medicine (IUF) 72-hour Neural Progenitor Cell Proliferation Area Assay (NPC1a) (AID 2284208)
Summary of the method: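 Single 0.25–0.35 mm human fetal neural progenitor spheres in proliferation medium with EGF and FGF, exposed 72 h from plating without renewal at 37C, pH 7.2-7.6. Sphere area growth measured by automated phase-contrast imaging, relative to DMSO.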

[4] = IUF_NPC1_viability_72hr: Viability Assessment at 72 hours in the Leibniz Research Institute for Environmental Medicine (IUF) Neural Progenitor Cell Proliferation Assay (NPC1) (AID 2284209)
Summary of the method: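 Each well receives one 0.3 mm progenitor sphere from fetal brain cortex; test chemical is added at plating and left three days. Viability comes from alamar blue fluorescence, multiplexed with LDH and BrdU readouts in the same well.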

[5] = CCTE_Mundy_HCI_Cortical_Synap_Neur_Matur_NeuriteSpotCountPerNeuriteLength: CCTE's Synaptogenesis and Neurite Maturation Assay in rat cortical cells for Neurite Spot Count per Neurite Length, Mundy Lab (AID 2284210)
Summary of the method: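 Rat primary cortical cultures, AraC added at DIV 5 to suppress glia; chemical exposure from DIV 7 to DIV 12. Fixed cells stained for MAP2 and synaptophysin plus Hoechst; synaptophysin puncta per neurite length quantified by high-content imaging, relative to DMSO.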

[6] = CCTE_Mundy_HCI_Cortical_Synap_Neur_Matur_BPCount: CCTE's Synaptogenesis and Neurite Maturation Assay in rat cortical cells for Branch Point Count, Mundy Lab (AID 2284211)
Summary of the method: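 Branch point number is quantified by automated imaging of fluorescently labelled neurites and synapses in rat primary cortical neurons exposed from DIV 7 to DIV 12. Activity is analysed relative to DMSO negative control.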

[7] = CCTE_Mundy_HCI_Cortical_NOG_NeuriteCount: CCTE's Neurite Outgrowth Assay in rat cortical cells for Neurite Count, Mundy Lab (AID 2284212);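 further: cells fixed about two days after chemical exposure began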
Summary of the method: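 Neurite number per cell from high-content imaging of betaIII-tubulin immunostaining, with Hoechst nuclear counterstain.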

[8] = CCTE_Mundy_HCI_Cortical_NOG_NeuriteLength: CCTE's Neurite Outgrowth Assay in rat cortical cells for Neurite Length, Mundy Lab (AID 2284213);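 on AC50: neurites imaged about 48 to 50 h after chemical exposure began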
Summary of the method: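 Neurite length was read by high-content imaging of βIII-tubulin-labelled neurites in rat primary cortical cultures. Activity was fitted relative to DMSO.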

[9] = CCTE_Mundy_HCI_Cortical_Synap_Neur_Matur_NeuriteLength: CCTE's Synaptogenesis and Neurite Maturation Assay in rat cortical cells for Neurite Length, Mundy Lab (AID 2284214)
Summary of the method: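 Neurite length in rat primary cortical cultures is imaged after MAP2, synaptophysin and Hoechst staining. Dosing starts DIV 7, ending DIV 12; DMSO serves as negative control and baseline.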

[10] = CCTE_Mundy_HCI_Cortical_Synap_Neur_Matur_NeuriteSpotCountPerNeuron: CCTE's Synaptogenesis and Neurite Maturation Assay in rat cortical cells for Neurite Spot Count per Neuron Count, Mundy Lab (AID 2284215)
Summary of the method: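 Rat primary cortical cultures given AraC at DIV 5, dosed from DIV 7 to DIV 12 with media change. Fixed, stained for MAP2, synaptophysin and Hoechst; neurite-associated synaptophysin puncta per neuron quantified by high-content imaging versus DMSO.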

[11] = CCTE_Mundy_HCI_Cortical_Synap_Neur_Matur_SynapseCount: CCTE's Synaptogenesis and Neurite Maturation Assay in rat cortical cells for Synapse Count, Mundy Lab (AID 2284218)
Summary of the method: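 Synapse count per neuron is measured in rat cortical neurons exposed to chemicals between DIV 7 and DIV 12, with glial growth arrested by AraC at DIV 5. Synaptophysin and MAP2 staining is imaged automatically; activity is fitted relative to DMSO.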

[12] = CCTE_Mundy_HCI_Cortical_Synap_Neur_Matur_NeuriteCount: CCTE's Synaptogenesis and Neurite Maturation Assay in rat cortical cells for Neurite Count, Mundy Lab (AID 2284222)
Summary of the method: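 Rat cortical neurons, 96-well; AraC DIV 5; chemical + media change DIV 7; end DIV 12. Fix PFA/Hoechst, anti-MAP2 + anti-synaptophysin IF. HCI neurite count vs DMSO baseline.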

[13] = CCTE_Mundy_HCI_Cortical_Synap_Neur_Matur_CellBodySpotCount: CCTE's Synaptogenesis and Neurite Maturation Assay in rat cortical cells for Cell Body Spot Count, Mundy Lab (AID 2284223)
Summary of the method: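 Primary rat cortical cultures, AraC added at DIV 5; dosed DIV 7 through DIV 12 […]. Fixed, stained for MAP2 and synaptophysin with Hoechst; cell body-associated synaptophysin puncta per neuron counted by high-content imaging, loss vs DMSO.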

[14] = CCTE_Mundy_HCI_hNP1_Pro_ResponderAvgInten: CCTE's Proliferation Assay in human neuroprogenitor cells, Mundy Lab (AID 2284224; active means hit-call score of the fitted dose curve at least 0.9, where 1 is the maximum;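 further: human neural progenitor cells hNP1 derived from WA09 embryonic stem cells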)
Summary of the method: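 Proliferation read as average intensity of BrdU-positive cells, imaged at 26.25 h post-dosing: chemical exposure started after 40–44 h culture, BrdU during final 4 h, paraformaldehyde fixation. Positive-direction fit relative to DMSO.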

[15] = UKN4_HCS_LUHMES_neurite_outgrowth: University of Konstanz (UKN) Leist Lab Neurite Outgrowth Assay in human LUHMES cells (UKN4) (AID 2284206); conditions: actives raise or lower the signal
Summary of the method: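 2-day-differentiated LUHMES, 24 h cpd exposure, live calcein-AM + H-33342 stain, HCS fluorescence imaging of neurite area; DMSO = baseline, bidirectional fit.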

[16] = CCTE_Mundy_HCI_hN2_NOG_NeuriteCount: CCTE's Neurite Outgrowth Assay in human hN2 cells for Neurite Count, Mundy Lab (AID 2284219; active means hit-call score of the fitted dose curve at least 0.9, where 1 is the maximum)
Summary of the method: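 In this morphology assay, hNP1-derived neurons received test chemical 2 h post-plating and were fixed two days later in warm paraformaldehyde/sucrose containing Hoechst 33342. Neurites, labelled by rabbit anti-βIII-tubulin (1:800) and Alexa Fluor-488 (1:500), were counted automatically.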

[17] = CCTE_Mundy_HCI_hN2_NOG_NeuriteLength: CCTE's Neurite Outgrowth Assay in human hN2 cells for Neurite Length, Mundy Lab (AID 2284220; active means hit-call score of the fitted dose curve at least 0.9, where 1 is the maximum)
Summary of the method: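 Read-out is neurite length from high-content imaging of βIII-tubulin/Alexa Fluor-488-labelled neurons, referenced to DMSO controls.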

[18] = CCTE_Mundy_HCI_hN2_NOG_NeuronCount: CCTE's Neurite Outgrowth Assay in human hN2 cells for Neuron Count, Mundy Lab (AID 2284221; active means hit-call score of the fitted dose curve at least 0.9, where 1 is the maximum)
Summary of the method: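 Read-out is the number of betaIII-tubulin-positive neurons imaged by automated high-content analysis, with DMSO as negative control.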

Measured: AC50

CC(C)(C)c1ccc(CSc2cnn(C(C)(C)C)c(=O)c2Cl)cc1
active: [2] 0.0138 µM | [3] 0.0126 µM | [5] 0.000994 µM | [6] 0.000559 µM | [7] 0.00768 µM | [8] 0.00479 µM | [9] 0.000626 µM | [10] 0.000469 µM | [11] 0.000602 µM | [12] 0.00118 µM | [13] 0.00106 µM | [14] 4.85 µM
inactive: [1] | [4]

N#Cc1nn(-c2c(Cl)cc(C(F)(F)F)cc2Cl)c(N)c1S(=O)C(F)(F)F (stereo not drawn)
active: [1] 21.3 µM | [15] 16.1 µM | [5] 15 µM | [10] 3.22 µM | [11] 3.22 µM
not listed: [16] | [17] | [18]
inactive: all other assays above

COC(=O)N(OC)c1ccccc1COc1ccn(-c2ccc(Cl)cc2)n1
active: [1] 29.2 µM | [2] 4.1 µM | [3] 1.44 µM | [4] 7.52 µM | [5] 0.0823 µM | [6] 0.0563 µM | [7] 0.141 µM | [8] 0.153 µM | [9] 0.0838 µM | [10] 0.0537 µM | [11] 0.0709 µM | [12] 0.105 µM | [13] 0.113 µM | [14] 81.5 µM

Cc1ccc(-c2c(Cl)nc(C#N)n2S(=O)(=O)N(C)C)cc1
inactive: [1]
active: [2] 74.2 µM | [3] 74.1 µM | [4] 83 µM | [5] 73.3 µM | [6] 71.1 µM | [7] 72.9 µM | [8] 85.3 µM | [9] 85.7 µM | [10] 70.3 µM | [11] 74.3 µM | [12] 80.2 µM | [13] 87.8 µM | [14] 50 µM

CCCCOC(=O)c1ccccc1C(=O)OCCCC
active: [5] 84.1 µM | [6] 50 µM | [9] 64.7 µM | [10] 50 µM | [11] 50 µM | [12] 85.8 µM | [13] 89.5 µM
inactive: [1] | [2] | [3] | [4] | [7] | [8]

CO/C=C(/C(=O)OC)c1ccccc1Oc1cc(Oc2ccccc2C#N)ncn1
inactive: [1] | [2] | [4]
active: [3] 60.2 µM | [5] 5.11 µM | [6] 3.25 µM | [7] 2.73 µM | [8] 2.58 µM | [9] 3.56 µM | [10] 2.75 µM | [11] 3.62 µM | [12] 4.78 µM | [13] 5.6 µM

CCOC(=O)CC(SP(=S)(OC)OC)C(=O)OCC (stereo not drawn)
active: [6] 50 µM | [8] 77.6 µM and 15 µM | [9] 61.9 µM | [10] 50 µM | [11] 50 µM | [16] 34.8 µM | [17] 34.2 µM | [18] 33.6 µM
inactive: [2] | [3] | [4] | [5] | [6] | [9] | [10] | [11] | [12] | [13] | [14]

CCCCNC(=O)n1c(NC(=O)OC)nc2ccccc21
inactive: [5] | [7] | [10] | [11] | [12] | [13]
active: [1] 10 µM | [15] 7.73 µM | [6] 15 µM | [8] 11.1 µM | [9] 15 µM
